Assay results from PubChem BioAssay (EPA / NIEHS).
The source made the active and inactive calls. Rule for the calls: active = hit-call score of the fitted dose curve at least 0.9, where 1 is the maximum; inactive = score below 0.9.

Experiments:
[1] = read-out: catalase (CAT), CAT (gene 847); experiment: LTEA_HepaRG_CAT: Life Technologies and Expression Analysis (LTEA) Assay for catalase (CAT) using HepaRG (AID 2283452); settings: mRNA level, 48 h; actives raise or lower the signal;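 for AC50: TaqMan qRT-PCR signal normalized to ACTB GAPDH and POLR2A housekeeping genes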
Method in brief: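 Expression of CAT was quantified by TaqMan qRT-PCR with ACTB/GAPDH/POLR2A normalization after 48 h chemical exposure of HepaRG. Eight-point half-log series, top 100 uM, in 0.5% DMSO; gain or loss fitted against vehicle.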

[2] = read-out: flavin-containing dimethylaniline monooxygenases 3 (FMO3), FMO3 (gene 2328); experiment: LTEA_HepaRG_FMO3: Life Technologies and Expression Analysis (LTEA) Assay for flavin-containing dimethylaniline monooxygenases 3 (FMO3) using HepaRG (AID 2283453); settings: mRNA level, 48 h; actives raise or lower the signal;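 for AC50: differentiated human HepaRG liver cells in serum-free induction medium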
Method in brief: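 Eight-point concentration-response in serum-free HepaRG cultures (top 100 uM, 0.5% DMSO, 48 h). Read-out: FMO3 mRNA level normalized to three endogenous control genes, fitted bidirectionally versus vehicle.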

[3] = read-out: growth arrest and DNA damage 45 (GADD45A), GADD45A (gene 1647); experiment: LTEA_HepaRG_GADD45A: Life Technologies and Expression Analysis (LTEA) Assay for growth arrest and DNA damage 45 (GADD45A) using HepaRG (AID 2283458); settings: mRNA level, 48 h; actives raise or lower the signal
Method in brief: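 HepaRG, 48 h exposure, 8 conc. (top 100 uM, half-log steps), 0.5% DMSO vehicle, duplicates. Read-out: qRT-PCR mRNA level, housekeeping-normalized (ACTB/GAPDH/POLR2A). Curves fit bidirectionally vs DMSO baseline.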

[4] = read-out: Forkhead box O3 (FOXO3), FOXO3 (gene 2309); experiment: LTEA_HepaRG_FOXO3: Life Technologies and Expression Analysis (LTEA) Assay for Forkhead box O3 (FOXO3) using HepaRG (AID 2283459); settings: mRNA level, 48 h; actives raise or lower the signal
Method in brief: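 FOXO3 transcript measured by qRT-PCR (normalized to ACTB, GAPDH, POLR2A) after 48 h exposure of HepaRG cells in serum-free induction medium. Duplicates, eight half-log concentrations up to 100 uM, 0.5% DMSO; gain or loss fitted against DMSO.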

[5] = read-out: ABC Transporter (ABCB1), ABCB1 (gene 5243); experiment: LTEA_HepaRG_ABCB1: Life Technologies and Expression Analysis (LTEA) Assay for ABC Transporter (ABCB1) using HepaRG (AID 2283460); settings: mRNA level, 48 h; actives raise or lower the signal
Method in brief: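 ABCB1 transcript level measured by TaqMan qRT-PCR against three housekeeping genes after 48 h chemical exposure of differentiated HepaRG cells. Top concentration 100 uM, half-log steps, eight points, 0.5% DMSO vehicle; bidirectional fit relative to DMSO.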

[6] = read-out: growth arrest and DNA damage 45 (GADD45B), GADD45B (gene 4616); experiment: LTEA_HepaRG_GADD45B: Life Technologies and Expression Analysis (LTEA) Assay for growth arrest and DNA damage 45 (GADD45B) using HepaRG (AID 2283461); settings: mRNA level, 48 h; actives raise or lower the signal
Method in brief: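 HepaRG, ~100,000 cells/well, 48 h plating; serum-free induction medium; cpd 100 uM top, half-log x8, 0.5% DMSO, duplicate, 48 h; lysis in RLT, RNA isolation, qRT-PCR; norm ACTB/GAPDH/POLR2A; bidirectional fit vs DMSO.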

[7] = read-out: ABC Transporter (ABCC3), ABCC3 (gene 8714); experiment: LTEA_HepaRG_ABCC3: Life Technologies and Expression Analysis (LTEA) Assay for ABC Transporter (ABCC3) using HepaRG (AID 2283462); settings: mRNA level, 48 h; actives raise or lower the signal
Method in brief: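 Human HepaRG, 48 h dosing, 8-pt half-log series from 100 uM, 0.5% DMSO vehicle, duplicates. ABCC3 mRNA by TaqMan qRT-PCR, housekeeping-normalized; bidirectional curve fit vs DMSO.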

[8] = read-out: ABC Transporter (ABCB11), ABCB11 (gene 8647); experiment: LTEA_HepaRG_ABCB11: Life Technologies and Expression Analysis (LTEA) Assay for ABC Transporter (ABCB11) using HepaRG (AID 2283463); settings: mRNA level, 48 h; actives raise or lower the signal
Method in brief: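 ABCB11 transcript levels quantified by TaqMan qRT-PCR against three housekeeping genes after 48 h chemical exposure of HepaRG cultures. Concentrations up to 100 uM in half-log steps, 0.5% DMSO vehicle; both induction and suppression scored.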

[9] = read-out: ABC Transporter (ABCC2), ABCC2 (gene 1244); experiment: LTEA_HepaRG_ABCC2: Life Technologies and Expression Analysis (LTEA) Assay for ABC Transporter (ABCC2) using HepaRG (AID 2283464); settings: mRNA level, 48 h; actives raise or lower the signal
Method in brief: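 HepaRG, 48 h post-plating; serum-free induction medium; cpd 8-pt, 100 uM top, half-log, 0.5% DMSO, duplicate, 48 h. Readout: ABCC2 mRNA by qRT-PCR, norm. ACTB/GAPDH/POLR2A. Bidirectional fit vs DMSO baseline.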

[10] = read-out: Broad substrate specificity ATP-binding cassette transporter ABCG2 (Homo sapiens) (UniProt Q9UNQ0); experiment: LTEA_HepaRG_ABCG2: Life Technologies and Expression Analysis (LTEA) Assay for ABC Transporter (ABCG2) using HepaRG (AID 2283465); settings: mRNA level, 48 h; actives raise or lower the signal
Method in brief: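 ABCG2 transcript was quantified by TaqMan qRT-PCR against three housekeeping genes in HepaRG cells. Cells were treated in duplicate for 48 h across an 8-point half-log series up to 100 uM, with 0.5% DMSO vehicle. Gain or loss versus DMSO was fit.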

[11] = read-out: ATP-citrate lyase (ACLY), ACLY (gene 47); experiment: LTEA_HepaRG_ACLY: Life Technologies and Expression Analysis (LTEA) Assay for ATP-citrate lyase (ACLY) using HepaRG (AID 2283466); settings: mRNA level, 48 h; actives raise or lower the signal
Method in brief: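 ACLY mRNA quantified by qRT-PCR on Fluidigm arrays against three housekeeping genes, after 48 h chemical treatment of HepaRG cells (top concentration 100 uM, half-log steps, 0.5% DMSO vehicle). Up- or down-regulation fitted relative to DMSO.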

[12] = read-out: Peroxisomal acyl-coenzyme A oxidase 1 (ACOX1) gene, ACOX1 (gene 51); experiment: LTEA_HepaRG_ACOX1: Life Technologies and Expression Analysis (LTEA) Assay for Peroxisomal acyl-coenzyme A oxidase 1 (ACOX1) gene using HepaRG (AID 2283467); settings: mRNA level, 48 h; actives raise or lower the signal
Method in brief: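 ACOX1 transcript levels were quantified by TaqMan qRT-PCR against three housekeeping genes after 48 h chemical exposure of differentiated human HepaRG cells. Exposure used eight half-log steps topping at 100 uM, 0.5% DMSO vehicle, in duplicate. Bidirectional curve fits were made relative to DMSO.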

[13] = read-out: Alkaline Phosphatase, Placental (ALPP) gene, ALPP (gene 250); experiment: LTEA_HepaRG_ALPP: Life Technologies and Expression Analysis (LTEA) Assay for Alkaline Phosphatase, Placental (ALPP) gene using HepaRG (AID 2283468); settings: mRNA level, 48 h; actives raise or lower the signal;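 for AC50: differentiated human HepaRG liver cells in serum-free induction medium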
Method in brief: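 HepaRG, 48 h plating then 48 h dosing, serum-free induction medium, 0.5% DMSO. 8 conc, half-log, max 100 uM, duplicates. Endpoint: ALPP transcript by qRT-PCR, housekeeping-normalized; gain or loss fitted vs DMSO.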

[14] = read-out: Bcl-2 (BAD) gene, BAD (gene 572); experiment: LTEA_HepaRG_BAD: Life Technologies and Expression Analysis (LTEA) Assay for Bcl-2 (BAD) gene using HepaRG (AID 2283469); settings: mRNA level, 48 h; actives raise or lower the signal
Method in brief: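 Read-out: qRT-PCR of BAD mRNA, normalized to three housekeeping genes. Human HepaRG cultures got 48 h chemical exposure in 0.5% DMSO, duplicate eight-point half-log series topping at 100 uM. Gain or loss of signal fitted versus DMSO vehicle.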

[15] = read-out: Bcl-2 (BAX) gene, BAX (gene 581); experiment: LTEA_HepaRG_BAX: Life Technologies and Expression Analysis (LTEA) Assay for Bcl-2 (BAX) gene using HepaRG (AID 2283470); settings: mRNA level, 48 h; actives raise or lower the signal
Method in brief: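 qRT-PCR read-out of BAX mRNA, normalized to three housekeeping genes, after 48 h chemical exposure of human HepaRG cells in serum-free induction medium; eight-point half-log series, top 100 uM, 0.5% DMSO vehicle; bidirectional fit versus DMSO.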

[16] = read-out: adenosine kinase (ADK) gene, ADK (gene 132); experiment: LTEA_HepaRG_ADK: Life Technologies and Expression Analysis (LTEA) Assay for adenosine kinase (ADK) gene using HepaRG (AID 2283471); settings: mRNA level, 48 h; actives raise or lower the signal
Method in brief: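 ADK expression quantified by qRT-PCR, normalised to three housekeeping genes, after 48 h exposure of HepaRG cells to eight concentrations (top 100 uM, half-log steps, duplicate, 0.5% DMSO). Up- or down-regulation fitted relative to vehicle.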

[17] = read-out: CFLAR gene, CFLAR (gene 8837); experiment: LTEA_HepaRG_CFLAR: Life Technologies and Expression Analysis (LTEA) Assay for CFLAR gene using HepaRG (AID 2283455); settings: mRNA level, 48 h; actives raise or lower the signal
Method in brief: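 Transcript level by qRT-PCR (normalized to ACTB, GAPDH and POLR2A) after 48 h chemical exposure of HepaRG cells, top concentration 100 uM with half-log steps, 0.5% DMSO vehicle, duplicates; fitted bidirectionally against DMSO baseline.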

[18] = read-out: Forkhead box O1 (FOXO1), FOXO1 (gene 2308); experiment: LTEA_HepaRG_FOXO1: Life Technologies and Expression Analysis (LTEA) Assay for Forkhead box O1 (FOXO1) using HepaRG (AID 2283456); settings: mRNA level, 48 h; actives raise or lower the signal
Method in brief: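 FOXO1 transcript quantified by qRT-PCR after 48 h chemical exposure (top 100 uM, half-log steps, 0.5% DMSO) of HepaRG cells, housekeeping-normalized (ACTB/GAPDH/POLR2A). Changes fitted in both directions relative to vehicle.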

[19] = CEETOX_H295R_TESTO: CeeTox H295R High-throughput Steroidogenesis Assay for Testosterone (TESTO) (AID 2283457); settings: actives raise or lower the signal
Method in brief: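 H295R, passage ≤10, 48 h dosing; media extracted with MTBE → HPLC-MS/MS for testosterone; 7-pt standard curve sets LLOQ/ULOQ; bidirectional fit vs DMSO; MTT viability same wells.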

Measured: AC50

Sequence of Broad substrate specificity ATP-binding cassette transporter ABCG2 (Homo sapiens) (Q9UNQ0 whole entry, looked up): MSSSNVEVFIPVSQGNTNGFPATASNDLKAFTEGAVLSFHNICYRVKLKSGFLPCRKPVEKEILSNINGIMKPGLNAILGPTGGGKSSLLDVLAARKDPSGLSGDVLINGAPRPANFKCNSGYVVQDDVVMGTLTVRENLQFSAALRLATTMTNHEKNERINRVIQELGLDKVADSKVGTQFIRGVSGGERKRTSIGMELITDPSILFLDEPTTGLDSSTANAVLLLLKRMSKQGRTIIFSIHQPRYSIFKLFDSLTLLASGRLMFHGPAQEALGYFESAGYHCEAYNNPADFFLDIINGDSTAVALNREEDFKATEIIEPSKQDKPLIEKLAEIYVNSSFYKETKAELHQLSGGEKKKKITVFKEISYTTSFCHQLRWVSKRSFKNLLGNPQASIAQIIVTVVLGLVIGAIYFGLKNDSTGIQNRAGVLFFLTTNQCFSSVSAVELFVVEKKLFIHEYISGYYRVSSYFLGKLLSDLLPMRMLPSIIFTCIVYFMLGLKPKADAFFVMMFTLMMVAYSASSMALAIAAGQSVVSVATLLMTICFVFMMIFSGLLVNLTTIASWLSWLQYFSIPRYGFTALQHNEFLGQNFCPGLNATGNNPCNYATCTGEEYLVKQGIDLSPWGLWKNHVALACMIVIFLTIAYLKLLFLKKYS

Cc1cccc(N)c1N
active: [1] 50 µM | [2] 61.7 µM | [4] 50 µM | [6] 64 µM | [8] 62.6 µM | [12] 50 µM
not listed: [17] | [18] | [19]
inactive: all other assays above

O=[N+]([O-])C(Br)(CO)CO
not listed: [18] | [19]
inactive: all other assays above

CN(C)C(=O)Nc1ccc(Cl)cc1
not listed: [17] | [19]
inactive: all other assays above

CCCCCCCCCCCCCN1CC(C)OC(C)C1 (configuration not stated)
not listed: [17] | [18] | [19]
inactive: all other assays above

Cc1ccc(N)c(N)c1
not listed: [7] | [18] | [19]
inactive: all other assays above

CC(C)(O)c1cnn2c(-c3ccc(F)c(-c4c(F)cccc4C#N)c3)cnc2n1
active: [5] 0.438 µM | [8] 13.1 µM | [9] 0.304 µM | [12] 0.00316 µM
not listed: [17] | [18]
inactive: all other assays above

ClC1=C(Cl)C2(Cl)C3C(Cl)C=CC3C1(Cl)C2(Cl)Cl (configuration not stated)
active: [5] 1.45 µM | [8] 41.6 µM | [9] 11.4 µM | [10] 8.6 µM
not listed: [18] | [19]
inactive: all other assays above

Brc1ccc(Oc2ccccc2)cc1
not listed: [18] | [19]
inactive: all other assays above

c1ccc(C2CO2)cc1 (configuration not stated)
not listed: [17] | [18] | [19]
inactive: all other assays above

Cn1cc(-c2ccccc2)c(=O)c(-c2cccc(C(F)(F)F)c2)c1
active: [5] 7.25 µM | [9] 5.1 µM | [10] 10.6 µM | [13] 50 µM
not listed: [17] | [19]
inactive: all other assays above

Cc1ccc(N)cc1
not listed: [17] | [18] | [19]
inactive: all other assays above

CCN(CC)N=O
not listed: [17] | [18] | [19]
inactive: all other assays above

CC(C)(OOC(C)(C)c1ccccc1)c1ccccc1
active: [6] 50 µM | [9] 50 µM
not listed: [18] | [19]
inactive: all other assays above

O=P(OCCCl)(OCCCl)OCCCl
active: [15] 9.92 µM
not listed: [17] | [18] | [19]
inactive: all other assays above

O=C(O)C1C2CCC(O2)C1C(=O)O (configuration not stated)
active: [2] 56.4 µM | [4] 37.4 µM | [8] 77.9 µM | [10] 14.2 µM | [13] 20.1 µM
not listed: [17] | [18] | [19]
inactive: all other assays above
